Hits are enriched below; roughly 1.3% of the tested compounds scored in any of these assays.
GLD-1 RNA inh = GLD-1-TGE RNA interaction inhibition (C. elegans) | inhibition, % at 5.96 µM | Q17339 | 0.44% of 320,000 active | purified GLD-1 + fluorescein TGE RNA, fluorescence polarization | AID 2280;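 active = percent inhibition above a per-plate cutoff, the plate mean of test compounds plus 3 SD, cut at about 30% in these data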;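 note: 0% = DMSO wells with GLD-1 and probe and 100% = wells lacking GLD-1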
MEX-5 binding = C. elegans MEX-5 TCR-2 RNA binding activity. Q9XUB2. MEX-5/FITC-TCR2 RNA binding, fluorescence polarization; hits give low values. activity score (negative = inhibition of binding), % at 10 µM. 0.38% of 300,000 active. AID 1832;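 active = inhibition past about -25% in most replicates, and total fluorescence under double the plate's negative control median, limit read from the data; inconclusive = replicates evenly split on the limit, or fluorescence at least double controls; inactive = too little inhibition in most replicates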;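 note: 0% = DMSO and -100% = 5 µM competing unlabeled TCR2 RNA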
BCLXL inh = Bcl-xL (human) inhibition; inhibition, % at 10.9 µM; 0.7% of 320,000 active; GST-Bcl-xL / FITC-Bim BH3 peptide fluorescence polarization;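 active = inhibition above the mean of all tested compounds plus 3 SD, cutoff set per campaign, cut at about 30% in these data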;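 note: 0% = DMSO wells and 100% = unlabeled Bim-BH3 peptide competitor; inhibitors lower millipolarization by displacing the labeled peptide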
Target sequence (Q07817 whole entry, looked up): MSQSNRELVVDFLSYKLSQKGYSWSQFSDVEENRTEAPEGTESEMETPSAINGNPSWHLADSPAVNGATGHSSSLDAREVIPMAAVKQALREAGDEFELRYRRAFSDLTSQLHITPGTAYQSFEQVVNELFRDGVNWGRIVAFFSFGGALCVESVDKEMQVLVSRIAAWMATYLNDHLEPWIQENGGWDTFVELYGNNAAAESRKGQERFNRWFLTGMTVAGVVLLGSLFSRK
EBV gp42 block = EBV gp42 inhibition | 0.42% of 220,000 active | inhibition, % (tested at 21.74 µM) | Q1HVG2 | Fluorescence polarization binding assay, mP read-out | AID 1085; in the data active = inhibition above about 50%
Target sequence (Q1HVG2 whole entry, looked up): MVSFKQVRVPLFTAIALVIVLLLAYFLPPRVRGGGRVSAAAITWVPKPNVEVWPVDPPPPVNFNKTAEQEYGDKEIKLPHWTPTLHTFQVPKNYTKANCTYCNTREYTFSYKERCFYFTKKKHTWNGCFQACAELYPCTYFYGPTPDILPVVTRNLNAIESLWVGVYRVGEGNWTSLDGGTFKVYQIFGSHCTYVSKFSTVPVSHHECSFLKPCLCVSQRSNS
eLon inh = inhibitors of E. coli Lon protease; 0.42% of 360,000 active; inhibition, % at 7.94 µM; P0A9M0; purified E. coli Lon protease, fluorescence polarization; in the data active = inhibition above about 13%, passing the limit was not always enough;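 note: 0% = enzyme with probe and DMSO and 100% = no enzyme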
GLD-1 TGE cf = confirmation of C. elegans GLD-1 TGE RNA binding inhibitors. shares compounds with GLD-1 RNA inh. GLD-1/FL-TGE RNA fluorescence polarization, biochemical. inhibition, % at 5.96 µM. 10% of 550 active;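 active = average inhibition across triplicates above the hit cutoff set in the primary screen, cut at about 32% in these data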;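 note: 0% = GLD-1 with RNA probe and DMSO and 100% = wells lacking GLD-1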
E coli Lon conf = E. coli Lon inhibition confirmation. 31% of 1,400 active. AID 602230. inhibition, % at 7.94 µM. shares compounds with eLon inh. purified E. coli Lon, fluorescence polarization; in the data active = inhibition above about 16%;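 note: 0% = enzyme with probe and DMSO and 100% = no enzyme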
The depositor's hits bear a star.

What do the screens show for `OCCC1CN(Cc2cc3c(cc2Cl)OCO3)CCN1Cc1ccccc1` (configuration not stated)?
GLD-1 RNA inh: 2.4; MEX-5 binding: 0.7; BCLXL inh: 3.1; EBV gp42 block: -6.6; eLon inh: -4.5

How did O=C(CN1C(=O)NC(Cc2ccccc2)C1=O)Nc1ccc(F)c(Cl)c1 (configuration not stated) do in these assays?
GLD-1 RNA inh: 3.1; BCLXL inh: 1.2; eLon inh: -7.0

Results for O=C1c2ccccc2C(=O)c2c(O)c(O)cc(O)c21 ?
GLD-1 RNA inh: 69.5*; eLon inh: active; GLD-1 TGE cf: 42.8*; E coli Lon conf: active

What do the screens show for `CCOC(=O)C1CC(=O)c2cc(OC)c(OC)cc2C1` (configuration not stated)?
GLD-1 RNA inh: 60.3*; MEX-5 binding: 0.6; BCLXL inh: -1.1; EBV gp42 block: -12.2; eLon inh: -8.2; GLD-1 TGE cf: 1.2

How did COc1ccc(NC(=O)CN(C)C(=O)/C=C/c2ccc(S(=O)(=O)N3CCCCCC3)cc2)cc1 do in these assays?
GLD-1 RNA inh: 9.5; MEX-5 binding: 0.4; BCLXL inh: -7.6; eLon inh: -3.0

What do the screens show for `COc1cc(O)cc2cc3c(c(O)c12)C(=O)CC(C)(O)O3` (configuration not stated)?
GLD-1 RNA inh: 34.2*; BCLXL inh: 37.5*; EBV gp42 block: 32.8; eLon inh: 18.4*; GLD-1 TGE cf: 48.6*; E coli Lon conf: 24.0*

What do the screens show for `Cc1cccc(NC(=O)/C(C#N)=C/c2cccc([N+](=O)[O-])c2)n1`?
GLD-1 RNA inh: -5.6; MEX-5 binding: -1.2; BCLXL inh: 3.8; eLon inh: 4.0

Results for Cc1cc(CNC(=O)CC2C(=O)NCCN2Cc2ccccc2C(F)(F)F)on1 (configuration not stated) ?
GLD-1 RNA inh: 10.4; MEX-5 binding: -3.1; BCLXL inh: 21.0; EBV gp42 block: 13.7; eLon inh: 4.8

What do the screens show for `CCCCn1c(N)c(NCCC)c(=O)[nH]c1=O`?
GLD-1 RNA inh: 30.9*; MEX-5 binding: -10.8; BCLXL inh: 34.8*; EBV gp42 block: 27.6; eLon inh: 5.7; GLD-1 TGE cf: 9.3

Results for CC(=O)Nc1cccc(NC(=O)c2csc(C)c2)c1 ?
GLD-1 RNA inh: 9.2; MEX-5 binding: 0.6; BCLXL inh: 2.6; eLon inh: -10.0

How did Cc1ccc(C)c(-n2c3nc(=O)[nH]c(=O)c-3cc3cc([N+](=O)[O-])ccc32)c1 do in these assays?
GLD-1 RNA inh: 59.5*; BCLXL inh: 76.0*; EBV gp42 block: 58.7*; eLon inh: 60.2*; GLD-1 TGE cf: 27.4; E coli Lon conf: 2.8

Results for CCC1CCc2sc(C(=O)NCC(c3ccc(OC)cc3)N3CCCC3)cc2C1 (configuration not stated) ?
GLD-1 RNA inh: 48.7*; MEX-5 binding: 7.0; BCLXL inh: 6.1; eLon inh: -1.7; GLD-1 TGE cf: -5.4

How did CCC1CCCCN1S(=O)(=O)c1ccc(NC(=O)C2CCCO2)cc1 (configuration not stated) do in these assays?
GLD-1 RNA inh: -9.5; MEX-5 binding: -0.2; BCLXL inh: -1.9; eLon inh: -3.8

What do the screens show for `Cc1c(NC=C(C#N)C#N)c(=O)n(-c2ccccc2)n1C`?
GLD-1 RNA inh: 35.0*; MEX-5 binding: 0.4; BCLXL inh: 85.8*; EBV gp42 block: -5.8; eLon inh: 4.8; GLD-1 TGE cf: 1.3

What do the screens show for `Cc1cc2cc(CNC(=O)c3ccco3)ccc2n1C`?
GLD-1 RNA inh: 34.0*; MEX-5 binding: -0.2; BCLXL inh: 38.5*; EBV gp42 block: -5.2; eLon inh: 14.5*; GLD-1 TGE cf: 2.9; E coli Lon conf: 13.8

What do the screens show for `COc1cccc(C(=O)Nc2ccc(C(=O)NCC3CCCO3)cc2)c1` (configuration not stated)?
GLD-1 RNA inh: -1.9; MEX-5 binding: 1.8; BCLXL inh: 1.3; eLon inh: 7.4

What do the screens show for `Cc1cc(C)nc(SCc2ccc(C(=O)N/N=C3\CCCC(=O)C3)cc2)n1`?
GLD-1 RNA inh: 43.2*; MEX-5 binding: -1.3; BCLXL inh: 7.7; EBV gp42 block: -5.0; eLon inh: 22.6*; GLD-1 TGE cf: -9.1; E coli Lon conf: -10.0

Results for CN1CCc2c(sc3c2c(=O)n(-c2ccc(Cl)cc2)c2nncn32)C1 ?
GLD-1 RNA inh: 3.6; MEX-5 binding: -0.4; BCLXL inh: 8.3; EBV gp42 block: -1.9; eLon inh: -12.5

How did CCN1CCN(Cc2ccc(NC(=O)c3ccc(C)c(NC(=O)c4ccnnc4)c3)cc2C(F)(F)F)CC1 do in these assays?
GLD-1 RNA inh: 39.1*; MEX-5 binding: -0.5; BCLXL inh: -1.1; EBV gp42 block: -9.2; eLon inh: -5.6; GLD-1 TGE cf: 2.2

How did CCOC(=O)Cn1c(C)nc2ccccc21 do in these assays?
GLD-1 RNA inh: -0.9; MEX-5 binding: -4.2; BCLXL inh: 1.4; EBV gp42 block: 9.5; eLon inh: -10.7

How did O=S(=O)(Nc1cc(S(=O)(=O)N2CCOCC2)ccc1NCC1CCCO1)c1ccc(F)cc1 (configuration not stated) do in these assays?
GLD-1 RNA inh: 4.1; BCLXL inh: -1.0; eLon inh: -1.8

Results for CCc1n[nH]c(=S)n1/N=C/c1cc(Br)c(O)c(OC)c1 ?
GLD-1 RNA inh: 56.0*; MEX-5 binding: -3.8; BCLXL inh: -4.6; EBV gp42 block: -11.4; eLon inh: -15.7; GLD-1 TGE cf: 6.7

Results for CCC(=O)OCCNc1cc(Sc2nc3ccccc3s2)c2nonc2c1[N+](=O)[O-] ?
GLD-1 RNA inh: 38.1*; MEX-5 binding: -4.5; BCLXL inh: 62.1*; EBV gp42 block: 33.3; eLon inh: -10.2; GLD-1 TGE cf: 25.1

What do the screens show for `Cc1cccc(C)c1NC(=O)N1CCC(C(=O)c2ccc(F)cc2)CC1`?
GLD-1 RNA inh: -4.7; MEX-5 binding: -3.7; BCLXL inh: -0.1; eLon inh: -2.9

Results for CC(NC(=O)c1cccs1)c1n[nH]c(=S)n1C (configuration not stated) ?
GLD-1 RNA inh: -1.9; MEX-5 binding: -0.4; BCLXL inh: -1.6; EBV gp42 block: 2.4; eLon inh: -0.3

How did CCn1c(CSc2nccn2C)nc2cc(C(=O)O)ccc21 do in these assays?
GLD-1 RNA inh: 44.6*; MEX-5 binding: -18.7; BCLXL inh: 57.0*; EBV gp42 block: 71.6*; eLon inh: 31.7*; GLD-1 TGE cf: 40.2*; E coli Lon conf: -6.7

How did CC(C)c1ccc(/C=C(\NC(=O)c2ccccc2)C(=O)NCCCN2CCOCC2)cc1 do in these assays?
GLD-1 RNA inh: -5.3; MEX-5 binding: -0.5; BCLXL inh: -1.1; EBV gp42 block: -12.1; eLon inh: 13.9

How did O=c1oc2ccc3ccccc3c2cc1-c1nnc(-c2ccccc2)o1 do in these assays?
GLD-1 RNA inh: -4.4; MEX-5 binding: -2.9; BCLXL inh: 6.2; EBV gp42 block: -14.3; eLon inh: -3.9
